Our source for the outcome values is PubChem BioAssay (EPA / NIEHS).

Inconclusive results are not listed. Active and inactive are the calls of the source. How the source made its calls: active means hit-call score of the fitted dose curve at least 0.9, where 1 is the maximum; inconclusive means response in the unintended direction; inactive means score below 0.9.

A short description of this assay: Tanguay_ZF_120hpf_BRAI_legacy: (Legacy) Oregon State University Tanguay Lab 120 Hour Post-fertilization zebrafish Assay for Brain Malformation (AID 2283641). The method, then:
Tanguay_ZF_120hpf_legacy is a whole embryo, multiplexed endpoint assay using zebrafish larvae exposed for 120 hours post fertilization on a 96-well plate.Tanguay_ZF_120hpf_BRAI_legacy is one of one assay component(s) measured or calculated from the Tanguay_ZF_120hpf_legacy assay. It is designed to make measurements of zebrafish development as detected with brightfield microscopy of developing zebrafish embryos.Data from the assay component Tanguay_ZF_120hpf_BRAI_legacy was analyzed into 1 assay endpoints. This assay endpoint, Tanguay_ZF_120hpf_BRAI_legacy, was analyzed in the positive analysis fitting direction relative to DMSO as the negative control and baseline of activity. Using a type of morphology reporter, gain-of-signal activity can be used to understand changes in developmentals as they relate to the whole embryo. To generalize the intended target to other relatable targets, this assay endpoint is annotated to the zebrafish development intended target family, where the subfamily is brain morphogenesis.
Zebrafish husbandry: Tropical 5D wild-type adult zebrafish were housed in at an approximate density of 1000 per 100 gallon tank at the Sinnhuber Aquatic Research Laboratory, Oregon State University, Corvallis, OR. Each tank was kept at standard laboratory conditions of 28C on a 14-h light/10-h dark photoperiod in fish water consisting of reverse osmosis water supplemented with a commercially available salt (Instant Ocean). Spawning funnels were placed into the tanks the night prior, and embryos were collected and staged. […] Ten microliters of each row of dilution plate 2 was added to 2 exposure plates. The final DMSO concentration used was 0.64% (vol/vol). Thirty-two embryos were also exposed to 5uM trimethyltin chloride (positive control). Plates were sealed to prevent evaporation and foil covered to reduce light exposure and kept in a 28C incubator. Embryos were statically exposed until 120 hpf. At 24 hpf, embryos were assessed for photomotor response using a custom photomotor response analysis tool (PRAT) and for developmental toxicity endpoints (MO24: mortality at 24 hpf, DP: developmental progression, SM: spontaneous movement, and NC: notochord distortion). At 120 hpf, locomotor activity was measured using Viewpoint Zebralab and assessed for 18 endpoints. Zebrafish acquisition and analysis program (ZAAP), a custom program designed to inventory, acquire, and manage zebrafish data, was used to collect developmental endpoints as either present or absent (i.e., binary responses were recorded). If mortality occurred for an embryo (at either 24 or 120 hpf), the non-mortality endpoints were not measured.
In the case of `CN(C)CCCN1c2ccccc2Sc2ccc(Cl)cc21`, the result was inactive.
With `CCCCCCCCCCCCCCCCO`, the call was inactive.
Under `O=C1c2c(O)cccc2Cc2cccc(O)c21` stands “inactive”; under `COc1ccc(OC(F)(F)F)cc1CN[C@H]1CCCN[C@H]1c1ccccc1`, “inactive”.
Under `COC(=O)[C@H]1[C@H]2C[C@@H]3c4[nH]c5cc(OC)ccc5c4CCN3C[C@H]2C[C@@H](OC(=O)c2cc(OC)c(OC)c(OC)c2)[C@@H]1OC` stands “inactive”; under `O=C(O)CC(O)(CC(=O)O)C(=O)O`, “inactive”; under `CCCCCCCCCC[N+](C)(C)[O-]`, “inactive”.
Under `CC(=O)O[C@]1(C(C)=O)CC[C@H]2[C@@H]3C=C(Cl)C4=CC(=O)[C@@H]5C[C@@H]5[C@]4(C)[C@H]3CC[C@@]21C` stands “inactive”.
Turning to `CC(C)(O)c1ccc(CNC(=O)c2cccnc2Oc2ccc(F)cc2)cc1`, the compound was classed as inactive.
Under `O=C1CCCCC1` stands “inactive”; under `C=CCc1ccc(OC)c(OC)c1`, “inactive”.
Turning to `CO[C@@H]1COCC[C@@H]1N[C@@H]1CC[C@@](C(=O)N2CCc3ncc(C(F)(F)F)cc3C2)(C(C)C)C1`, the call was inactive.
In the case of `CC(=O)OC1CC(C)OC(C)O1` (stereo not given), the result was inactive.
Regarding `OCC(CO)n1cnc(-c2ccc(F)cc2)c1-c1ccnc(Oc2ccccc2)n1`, the call was inactive.
Under `O=[Si]=O` stands “inactive”; under `CSc1ccc(Oc2ccc(S(N)(=O)=O)cc2CN(C)C)cc1C`, “inactive”; under `CC(C)(C)c1ccccc1`, “inactive”.
To `CC(C)NCC(O)c1ccc(O)c(O)c1` (stereo not given) belongs “inactive”; to `OCC(O)CO`, “inactive”; to `Cc1cn([C@H]2C=C[C@@H](CO)O2)c(=O)[nH]c1=O`, “inactive”.
Turning to `Cc1cc(SC2=C(O)C[C@@](CCc3ccc(N)cc3)(C(C)C)OC2=O)c(C(C)(C)C)cc1CO`, the compound was called inactive.
Under `CCc1cc(C2=C(C(=O)O)N(c3ccccc3C(F)(F)F)S(=O)(=O)c3ccccc32)cc2c1OCO2` stands “inactive”.
As to `C#CC(O)C(CC)CCCC` (stereo not given), the outcome was inactive.
Take `CC(C)c1cccc(C(C)C)c1`: the outcome was inactive.
To `O=Cc1ccccc1C=O` belongs “inactive”; to `CCCCCCC(CCCCCCCCCCC(=O)OCC(COC(C)=O)OC(C)=O)OC(C)=O` (stereo not given), “inactive”; to `O=C(Oc1ccccc1)c1cccc(C(=O)Oc2ccccc2)c1`, “inactive”.
In the case of `CCCCc1nc2cccnc2n1Cc1ccc(-c2ccccc2-c2nnn[nH]2)cc1`, the outcome was inactive.
To `CCCCC(CC)CO` (stereo not given) belongs “inactive”; to `NC1CCCCC1`, “inactive”.
Consider `CN(C)CCCN(C)CCCN(C)C`, for which the outcome was inactive.
To `O=C1NC(=O)C(c2ccccc2)(c2ccccc2)N1` belongs “inactive”; to `O=C(O)CN(CC(=O)O)CC(=O)O`, “inactive”; to `Cc1cc(Cc2ccc(N)c(C)c2)ccc1N`, “inactive”.
For `NC=O`, the outcome was inactive.
On to `Cc1ccc(-c2cc(C(F)(F)F)nn2-c2ccc(S(N)(=O)=O)cc2)cc1`, for which the compound was called inactive.
Consider `CCC(C)N(C)C(=O)c1cc2ccccc2c(-c2ccccc2Cl)n1` (stereo not given), for which the compound was classed as inactive.
Turning to `Cc1occc(=O)c1O`, the outcome was inactive.
To `O=C(N[C@@H](c1ccccc1)[C@@H]1CCCCN1)c1cccc(C(F)(F)F)c1Cl` belongs “inactive”; to `CCc1nc(N)nc(N)c1-c1ccc(Cl)cc1`, “inactive”.
